An excerpt weighted towards active compounds, which were near 3.1% of everything screened.
p53null 32C kill = qHTS Screen for Compounds that Selectively Target Cancer Cells with p53 Mutations: Cytotoxicity of p53 Null Cells at the Permissive Temperature. H1299-neo p53 null cells, ATP luminescence, 24 h, 32C. Potency, µM (series often up to 46.1 µM), for inactives: at the top dose activity change, negative = cytotoxicity, actives largely listed as cytotoxic. 55,000 compounds, 0.62% hits;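 further: potency means the concentration at half of the fitted maximal effect; 0% = DMSO only and -100% = full killing by 100 µM tamoxifen; nearly all actives have a fitted effect of over 55% in size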
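ATP-content luminescence in p53-null H1299-neo cells after 24 h compound exposure (up to 46 uM) at 32C permissive temperature; 0% and 100% killing set by DMSO and 100 uM tamoxifen; Hill-equation AC50.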
p53null 39C kill = qHTS Screen for Compounds that Selectively Target Cancer Cells with p53 Mutations: Cytotoxicity of p53 Null Cells at the Nonpermissive Temperature; H1299 p53-null (neo) cells, 39C, ATPlite viability, 24 h; Potency, µM (top dose mostly 46.1 µM), for the others: at the top dose activity, negative = cell killing, hits mostly cytotoxic; 55,000 compounds, 0.97% hits; AID 904, 2007;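 further: potency means the concentration at half of the fitted maximal effect; 0% = DMSO only and -100% = full killing by 100 µM tamoxifen; nearly all actives have a fitted effect of over 50% in size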
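Following overnight plating at 37C (600 cells/well), H1299-neo or H1299-p53A138V cells are dosed up to 46 uM. Incubation lasts 24 hr at 39C before ATP detection.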
pS6 MEF inh = Acumen qHTS Assay for Inhibitors of the mTORC1 Signaling Pathway in MEF (Tsc2-/-, p53-/-) Cells: Sytravon; Tsc2-/- p53-/- MEF, phospho-rpS6 immunofluorescence/PI, 24 h; Potency, µM (titrated, usually from 38.3 µM), without a hit: top-dose activity change, negative = inhibition, hits mostly inhibitors; 44,000 compounds, 0.78% hits; AID 493208, 2011;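 further: potency means the concentration at half of the fitted maximal effect; plate controls were DMSO for no effect and rapamycin for full effect; nearly all actives have a fitted effect of over 50% in size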
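Compounds act on Tsc2-/-, p53-/- fibroblasts carrying an empty vector for 24 h before fixation and dual staining for phospho-S6 and DNA (propidium iodide). Values are percentages of cells above a rapamycin-defined pS6/PI threshold.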
S16 F2sN tox = Cell viability qHTS assay in S16 Pmp22-F2sN cells. S16 Pmp22-F2sN Schwann cells viability, CellTiter-Glo, 24 h. Potency, µM (doses to about 57.5 µM), for the others: at the top dose activity change, negative = cytotoxicity, usual class: cytotoxic. 43,000 compounds, 0.48% hits; further: potency means the concentration at half of the fitted maximal effect; on the % scale 0 is the no-effect control and ±100 the full control effect; nearly all actives have a fitted effect of over 65% in size
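Rat S16 Schwann reporter line, 24 h treatment with library compounds delivered at 23 nL per well. Cell viability by CellTiter-Glo luminescence.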
PMP22 txn prim = Cell-based coincidence reporter assay to measure PMP22 gene transcription in S16 Pmp22-F2sN cells - Primary screen; S16 Pmp22-F2sN Schwann cells (luciferase reporters placed in the Pmp22 gene), FLuc/NLuc coincidence luminescence, 24 h; Potency, µM (titrated, usually from 57.5 µM), for the others: top-dose activity change, negative = inhibition, actives largely listed as inhibitors; 43,000 compounds, 2% hits; active means clear falling dose curves in both reporters; inconclusive means both reporters move, but less clearly or upward; inactive means either reporter flat; the % is the NLuc reporter signal; further: potency means the concentration at half of the fitted maximal effect; on the % scale 0 is the no-effect control and ±100 the full control effect
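S16(c9) Schwann cells with FLuc/NLuc coincidence reporter in the Pmp22 3' UTR; compounds pin-transferred, 24 h at 37C. Dual-luciferase read: FLuc first, then NLuc after Stop&Glo, each 10 min at room temperature.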
SKOV3 invasion = Primary qHTS assay for Inhibitors of ovarian cancer metastasis using an organotypic tumor microenvironment (TME) model. SKOV3ip1-GFP adhesion/invasion on 3D omental model, fluorescence. Potency, µM (series often up to 45.8 µM), for inactives: top-dose activity change, negative = inhibition, usual class: inhibitors. AID 1963576, 2024. 46,000 compounds, 0.1% hits;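 further: potency means the concentration at half of the fitted maximal effect; plate controls were DMSO wells for no effect and tomatine positive control wells for full effect; nearly all actives have a fitted effect of over 65% in size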
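qHTS, 4-pt dose (0.36-46 umol/L); SKOV3ip1-GFP, 1,200 cells/well, no FBS; primary omental fibroblast/mesothelial co-culture 48 h pre-grown; 2 h RT + 16 h 37 C; PBS wash, 4% PFA; GFP count 488/509 nm.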
NLuc sat counter = Biochemical NLuc saturation counterscreen for small molecule modulators of PMP22 gene expression - Nano-Glo assay; shares compounds with PMP22 txn prim; Secreted NLuc enzyme (filtered S16 cell medium), Nano-Glo luminescence; Potency, µM (doses to about 57.5 µM), for the others: top-dose activity change, negative = inhibition, usual class: inhibitors; 690 compounds, 4% hits; AID 1508638, 2021; further: potency means the concentration at half of the fitted maximal effect; on the % scale 0 is the no-effect control and ±100 the full control effect
NLuc Km counter = Biochemical coelenterazine-based NLuc counterscreen for small molecule modulators of PMP22 gene expression - Km assay; AID 1508639, 2021; Potency, µM (titrated, usually from 57.5 µM), for inactives: at the top dose activity change, negative = inhibition, actives largely listed as inhibitors; shares compounds with PMP22 txn prim; secreted NLuc enzyme, coelenterazine luminescence, Km conditions; 690 compounds, 5% hits; further: potency means the concentration at half of the fitted maximal effect; on the % scale 0 is the no-effect control and ±100 the full control effect
FLuc ctr PMP22 = Biochemical FLuc counterscreen for small molecule modulators of PMP22 gene expression | shares compounds with PMP22 txn prim | purified P. pyralis FLuc, luminescence, 10 min | Potency, µM (series often up to 57.5 µM), for the others: at the highest dose activity, negative = inhibition, usual class: inhibitors | 690 tested, under 10 active | AID 1508640, 2021; further: % of control where 0% means no effect
Target sequence (P08659 whole entry, looked up): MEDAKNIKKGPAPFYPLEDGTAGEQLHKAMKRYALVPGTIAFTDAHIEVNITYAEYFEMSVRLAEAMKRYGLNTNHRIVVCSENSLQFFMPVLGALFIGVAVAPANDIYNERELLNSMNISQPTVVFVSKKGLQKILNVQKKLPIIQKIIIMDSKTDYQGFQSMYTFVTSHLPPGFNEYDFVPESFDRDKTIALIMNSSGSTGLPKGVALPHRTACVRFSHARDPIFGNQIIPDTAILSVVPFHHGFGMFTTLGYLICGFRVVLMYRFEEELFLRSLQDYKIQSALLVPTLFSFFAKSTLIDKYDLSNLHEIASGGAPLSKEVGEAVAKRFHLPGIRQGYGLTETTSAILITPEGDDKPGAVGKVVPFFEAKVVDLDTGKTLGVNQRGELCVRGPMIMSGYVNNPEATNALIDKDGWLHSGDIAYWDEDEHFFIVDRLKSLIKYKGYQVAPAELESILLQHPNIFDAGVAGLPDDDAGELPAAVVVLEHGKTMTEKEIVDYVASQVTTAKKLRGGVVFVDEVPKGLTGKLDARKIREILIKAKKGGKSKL
S16 F2sN tox cnf = Cell viability qHTS assay in S16 Pmp22-F2sN cells - Confirmatory screen; shares compounds with PMP22 txn prim; S16 Schwann cells viability, CellTiter-Glo ATP luminescence, 24 h; Potency, µM (titrated, usually from 57.5 µM), for inactives: at the highest dose activity change, negative = viability loss, actives largely listed as cytotoxic; 690 compounds, 7% hits; further: potency means the concentration at half of the fitted maximal effect; on the % scale 0 is the no-effect control and ±100 the full control effect
PMP22 txn conf = Cell-based coincidence reporter assay to measure PMP22 gene transcription in S16 Pmp22-F2sN cells - Confirmatory screen; shares compounds with PMP22 txn prim; S16 Schwann cells Pmp22-F2sN, dual luciferase, 24 h; Potency, µM (doses to about 57.5 µM), without a hit: at the top dose activity change, negative = inhibition, usual class: inhibitors; 690 compounds, 22% hits; AID 1508646, 2021; active means clear falling dose curves in both reporters; inconclusive means both reporters move, but less clearly or upward; inactive means either reporter flat; the % is the FLuc reporter signal; further: potency means the concentration at half of the fitted maximal effect
PMP22 prot conf = Cell-based HiBiT reporter assay to measure PMP22 protein expression in S16 Pmp22-HiBiT cells - Confirmatory screen | 95 tested, under 10 active | AID 1508647, 2021 | S16 Schwann cells Pmp22-HiBiT, luminescence, 48 h | shares compounds with PMP22 txn prim | Potency, µM (series often up to 27.9 µM), without a hit: at the highest dose activity change, negative = inhibition, actives largely listed as inhibitors
Target sequence (P25094 whole entry, looked up): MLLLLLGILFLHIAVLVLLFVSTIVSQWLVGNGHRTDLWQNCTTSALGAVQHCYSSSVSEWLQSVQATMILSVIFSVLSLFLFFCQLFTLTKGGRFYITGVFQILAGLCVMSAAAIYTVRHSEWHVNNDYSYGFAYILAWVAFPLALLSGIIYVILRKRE
Starred values were filed as active, the others as inactive; i = inactive; ? = inconclusive; / = no result shown. Unless noted, the call rests on the fitted dose curve; in most records, active means well fitted curve in the direction sought with a large enough effect; inconclusive means small, poorly fitted or top-dose-only effect, or another doubt; inactive means no such curve, though single readings can be large; an effect the other way counts as inactive or inconclusive.

SMILES	p53null 32C kill	p53null 39C kill	pS6 MEF inh	S16 F2sN tox	PMP22 txn prim	SKOV3 invasion	NLuc sat counter	NLuc Km counter	FLuc ctr PMP22	S16 F2sN tox cnf	PMP22 txn conf	others
O[C@@H](COc1cccc2ncccc12)CN1CCN(C2c3ccccc3[C@@H]3[C@H](c4ccccc42)C3(F)F)CC1 (some centres undefined)	/	/	/	/	/	-20%	/	/	/	/	/
Cc1ccc(-n2nc3c(N4CCCC(C(=O)NCCc5ccccc5)C4)nnc(C)c3c2C)cc1 (centres undefined)	9%	-4%	-6%	?	?	?	/	/	/	/	/
COc1ccc(OC)c(Nc2c3c(nc4ccccc24)CCC3)c1	-22%	?	5.2µM*	?	8.4µM*	?	-13%	-5%	0%	-4%	1.5µM*
C[C@](Cc1c[nH]c2ccccc12)(NC(=O)OC1C2CC3CC(C2)CC1C3)C(=O)NC[C@H](NC(=O)CCC(=O)O)c1ccccc1 (some centres undefined)	/	/	/	/	/	2%	/	/	/	/	/
Cc1ccc(-n2c(SCc3nc(-c4ccc(Cl)cc4)no3)nnc2-c2ccncc2)cc1	13%	?	-20%	?	13µM*	16%	-18%	?	-3%	-7%	?
CNc1oc(-c2ccc(COc3ccc(C)cc3)o2)nc1C#N	6%	?	-1%	-4%	-50%	7%	/	/	/	/	/
CCOc1ccc(C2CC(=O)c3c([nH]c(C(=O)OC4CCC(C)CC4)c3C)C2)cc1 (centres undefined)	-8%	10%	-13%	4%	-7%	25%	/	/	/	/	/
CC(C)c1ccc(NC(=O)N2CCN(c3ccc(Cl)c(Cl)c3)CC2)cc1	42%	?	-18%	-16%	11µM*	-23%	?	?	-18%	-14%	?
COc1ccc(C)cc1NS(=O)(=O)c1ccc(-c2cnc(C3CC3)o2)cc1	5%	?	0%	?	5.6µM*	i	-9%	?	-1%	-26%	?	PMP22 prot conf=?
Cc1ccccc1S(=O)(=O)Cc1ccc(C(=O)N2CCN(c3cccc(Cl)c3)CC2)o1	-7%	-1%	?	?	12µM*	-2%	?	-20%	10%	-13%	9.7µM*	PMP22 prot conf=?
Cc1c(C(=O)OCc2ccccc2)[nH]c2c1C(=O)CC(c1ccc(Cl)cc1)C2 (centres undefined)	-4%	-2%	?	-27%	?	i	/	/	/	/	/
CCc1ccccc1NC(=O)c1ccc2nc(C(C)C)oc2c1	2%	11%	-9%	?	17µM*	?	?	?	-6%	-14%	-9%
CCOc1ccc(NC(=O)CSc2oc(-c3ccc(F)cc3)nc2S(=O)(=O)c2ccc(C)cc2)cc1	-15%	-23%	2.9µM*	2%	12µM*	i	-2%	0%	2%	?	15µM*	PMP22 prot conf=25%
Cc1cc(C)cc(NC(=O)CN(C)S(=O)(=O)c2ccc3[nH]c4c(c3c2)CCCC4)c1	6%	-20%	0%	-6%	?	0%	/	/	/	/	/
Cn1c(=O)c2c(-c3ccccc3Br)n(C(C)(C)C)cc2n(C)c1=O	5%	-9%	-7%	1%	16µM*	7%	?	-16%	3%	?	-22%
CCC(C)NC(=O)CSc1c2c(nc3cc(Cl)ccc13)CCCC2 (centres undefined)	2%	-30%	-3%	4%	12µM*	3%	?	?	5%	7%	?
COc1ccc(CNC(=O)c2cc(-c3ccc(OC)cc3)nc3n[nH]c(-c4cccc([N+](=O)[O-])c4)c23)cc1	4%	14%	1%	3%	?	-8%	/	/	/	/	/
Cc1ccnc(NC(c2ccccc2F)c2ccc3cccnc3c2O)c1 (centres undefined)	-28%	?	?	?	?	i	/	/	/	/	/
